Inconclusive results are not listed. Calls of active or inactive are those of the source. Calls follow the shape of the dose curve; as a rule, active = well fitted inhibition curve with a large enough effect; inconclusive = small, poorly fitted or top-dose-only effect; inactive = flat fitted curve, though single readings scatter.

What all share (assay): qHTS profiling for inhibitors of Plasmodium falciparum proliferation (AID 504749); also: nearly all actives have a fitted effect of over 60% in size
Conditions in all cases: P. falciparum in erythrocytes, SYBR Green DNA, 72 h; series mostly up to 28.7 µM

In one assay the test system is CP297. The method in brief:
(§1)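 Three-day growth assay of blood-stage parasites in erythrocytes (0.3% parasitemia, 2.5% hematocrit) at 37 C, 5% CO2, quantified by SYBR Green DNA staining after overnight detergent lysis.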

The test system of the next assay is CP305. Put shortly: as §1
Another assay has as its system CP315. Put shortly:
as §1

In another assay the test system is CP329. The method in brief:
as §1

For a further assay, the system named is DIV14. Put shortly:
as §1

In another assay the test system is DIV17. Put shortly: as §1
The next assay concerns Dd2. The method in brief:
as §1

The test system of the next assay is FAB9. The method in brief:
as §1

The next assay relates to ICS. The method in brief:
as §1

A further assay has as its system N140. Put shortly: as §1
For a further assay, the system named is DFO2036. Put shortly: as §1
Another assay deals with DIV30. Put shortly:
as §1

A further assay has as its system ECU. Put shortly:
as §1

The subject of the next assay is GB4. Put shortly:
as §1

The subject of the next assay is HB3. Put shortly:
as §1

For the next assay, the system named is JCK. The method in brief:
as §1

Another assay deals with P93_24. The method in brief: as §1
The next assay deals with CP325. The method in brief: as §1
For the next assay, the system named is CP335. Put shortly: as §1
Potency is read from the fitted curve at half-maximal effect.

For `CN(C)CC/C=C1\c2ccccc2Sc2ccc(Cl)cc21`, the Potency result in the assay on CP297, with CP305, with CP315 and in the assay on CP329 was “inactive” each time. The Potency in the assay with DIV14 is 7.57 µM (active); with DIV17, 3.38 µM (active); in the assay with Dd2, 8.91 µM (active); with FAB9 it was 8.91 µM (active); in the assay on ICS it was 10 µM (active); in the assay with N140, 12.6 µM (active).
With `C[C@@H]1CN(CCCn2c3ccccc3c3ccccc32)C[C@H](C)N1`, the Potency result in the assay with CP315, in the assay with FAB9, in the assay with HB3 and in the assay with JCK was “inactive” throughout. The Potency in the assay on DFO2036 is 14.1 µM (active); in the assay on DIV14 it was 2.39 µM (active); with DIV17, 4.78 µM (active); in the assay with DIV30, 9.53 µM (active); with Dd2 it was 6.31 µM (active); in the assay with ECU, 10 µM (active). Moreover, the Potency in the assay with GB4 was 13.5 µM (active); in the assay with ICS, 5.01 µM (active); in the assay on N140, 12.6 µM (active); in the assay on P93_24, 5.01 µM (active).
Take `COc1ccc(CN2CCN(C(c3ccc(F)cc3)c3ccc(F)cc3)CC2)c(OC)c1OC`: the Potency is 16.9 µM (active) with CP325; 6.01 µM (active) in the assay on CP335; 12 µM (active) with DIV14; 12 µM (active) with DIV17; 16.9 µM (active) in the assay with DIV30; 7.94 µM (active) in the assay with Dd2. Also, the Potency with ECU was 12.6 µM (active); with GB4, 9.53 µM (active); with HB3 it was 11.2 µM (active); in the assay on ICS it was 2.24 µM (active); in the assay on N140, 8.91 µM (active); in the assay on P93_24, 7.94 µM (active).
Regarding `CO/N=C1\CN(c2nc3c(cc2F)c(=O)c(C(=O)O)cn3C2CC2)CC1CN` (stereo not given), the Potency with CP335 was 6.75 µM (active); in the assay on Dd2, 10 µM (active); in the assay with GB4, 9.53 µM (active); in the assay on HB3 it was 11.2 µM (active); in the assay on ICS, 5.62 µM (active); in the assay on P93_24 it was 8.91 µM (active).
As for `CC(O)(P(=O)(O)O)P(=O)(O)O`, the Potency entry in the assay with CP315, in the assay on CP329, in the assay with CP335, with DFO2036, in the assay on DIV30 and in the assay on Dd2 was “inactive” each time. Besides, the Potency entry in the assay with ECU, in the assay with FAB9, in the assay with HB3, with ICS, with JCK and in the assay with N140 was “inactive” throughout. In addition, in the assay with P93_24, the Potency entry is “inactive”.
For `CC(C)=CCC1C(=O)N(c2ccccc2)N(c2ccccc2)C1=O`, the Potency result in the assay on CP315, in the assay with FAB9, in the assay with JCK and in the assay with P93_24 was “inactive” in each case.
For the compound `CCCCCCCCCCCCCCCC[N+](C)(C)CCN(Cc1ccc(OC)cc1)c1ncccn1`, the Potency entry in the assay with CP297, in the assay with CP305, in the assay on CP315, with CP329, in the assay on DIV30 and in the assay with FAB9 was “inactive” throughout. Further, the Potency entry in the assay with HB3 and in the assay with JCK was “inactive” throughout. Also, the values for the Potency in the assay on DIV14 and with ECU were 7.21 µM (active) and 1.12 µM (active), respectively.
Turning to `CCCCc1nc(Cl)c(CO)n1Cc1ccc(-c2ccccc2-c2nn[nH]n2)cc1`, the Potency result in the assay on CP297, in the assay on FAB9 and in the assay on JCK was “inactive” in each case. Besides, the Potency was 8.49 µM (active) in the assay on DIV14, 7.94 µM (active) in the assay with ICS and 12.6 µM (active) in the assay on N140.
For `OC(CCN1CCCCC1)(c1ccccc1)c1ccccc1`, the Potency in the assay with CP297 is 6.01 µM (active); in the assay on DIV14 it was 4.26 µM (active); in the assay with DIV17, 6.75 µM (active); in the assay on Dd2 it was 10 µM (active); in the assay with GB4 it was 6.75 µM (active); in the assay with ICS, 12.6 µM (active). In addition, the Potency entry in the assay with ECU, in the assay with FAB9 and in the assay with HB3 was “inactive” in each case.
`c1ccc(-c2ccc(C(c3ccccc3)n3ccnc3)cc2)cc1` (stereo not given): the Potency with CP297 was 6.75 µM (active); with CP315 it was 16.9 µM (active); in the assay with DIV14, 9.53 µM (active); in the assay on DIV17 it was 10.7 µM (active); in the assay with DIV30, 12 µM (active); in the assay with Dd2, 7.94 µM (active). For the same compound, the Potency in the assay with ECU was 3.55 µM (active); in the assay on GB4 it was 8.49 µM (active); in the assay with HB3, 10 µM (active); with ICS it was 2.24 µM (active); in the assay on N140, 7.08 µM (active); in the assay on P93_24, 3.16 µM (active).
Take `CC(C)NC[C@@H](O)COc1cccc2ccccc12`: the Potency entry with CP297, in the assay with CP315, with CP325 and in the assay on FAB9 was “inactive” in each case. For the same compound, the Potency with DIV14 is 13.5 µM (active); in the assay on DIV17 it was 9.53 µM (active); in the assay with Dd2 it was 12.6 µM (active); with GB4, 12 µM (active); with ICS it was 7.08 µM (active); in the assay on N140, 12.6 µM (active).
Regarding `O=c1c(-c2ccccc2)c1-c1ccccc1`, the Potency in the assay with DIV17 was 10.7 µM (active); in the assay with Dd2, 10 µM (active); with GB4, 10.7 µM (active); with HB3, 11.2 µM (active); in the assay on ICS it was 4.47 µM (active); in the assay on N140, 11.2 µM (active).
Turning to `CC(C)COC(=O)c1ccc(N)cc1`, the Potency result in the assay with CP297, in the assay on CP305, in the assay on CP315, with CP335, in the assay with DFO2036 and in the assay on DIV17 was “inactive” throughout. The Potency entry in the assay with DIV30, with Dd2, with ECU, in the assay on FAB9, with GB4 and with HB3 was “inactive” in each case. Also, the Potency result in the assay with ICS, in the assay on N140 and in the assay with P93_24 was “inactive” throughout.
In the case of `CCOC(=O)c1cccc(N)c1`, the Potency was 15.1 µM (active) in the assay on CP297 and 12 µM (active) in the assay on DIV30. Besides, the Potency result in the assay on CP335, in the assay on DFO2036, in the assay on Dd2, in the assay with ECU, with FAB9 and in the assay on HB3 was “inactive” in each case. Further, the Potency entry with ICS, in the assay on JCK, in the assay on N140 and with P93_24 was “inactive” throughout.
Take `O=C1OCCN1/N=C/c1ccc([N+](=O)[O-])o1`: the Potency result in the assay with CP297, in the assay on CP315, in the assay with CP325 and in the assay on CP329 was “inactive” in each case. For the same compound, the Potency with Dd2 is 11.2 µM (active); in the assay on ICS, 7.94 µM (active); in the assay with P93_24, 11.2 µM (active).
In the case of `CCN(CCCc1ccccc1)CCCc1ccccc1`, the Potency entry in the assay on CP305, in the assay with CP315, with CP329, in the assay on DFO2036, with ECU and with FAB9 was “inactive” in each case. Moreover, the Potency entry in the assay on HB3 and in the assay on JCK was “inactive” each time. In addition, in the assay with Dd2, the Potency is 3.16 µM (active).

(Values after PubChem BioAssay (NCATS).)
